Results filed as inconclusive are left out. Activity calls are given as the source filed them. Unless noted, the call rests on the fitted dose curve.
Legend:
[1] = Natriuretic polypeptide receptor (hNpr1) antagonism - Pilot counterscreen GloSensor control cell line (AID 1347045); further: series mostly up to about 38 µM
Outline: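 HEK293 cells carrying the GloSensor cGMP sensor (GIP/pGS-40F) were loaded with 2% GloSensor reagent for 2 h, exposed to compounds for 30 min, and then stimulated with 50 uM sodium nitroprusside for 20 min at room temperature.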

[2] = target: Atrial natriuretic peptide receptor 1 (Homo sapiens) (UniProt P16066); test: Natriuretic polypeptide receptor (hNpr1) antagonism - Pilot screen (AID 1347049);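 further: agonist-evoked cGMP luminescence read 20 min after hNppA addition; series mostly up to about 58 µM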
Chain of Atrial natriuretic peptide receptor 1 (Homo sapiens) (P16066 whole entry, looked up): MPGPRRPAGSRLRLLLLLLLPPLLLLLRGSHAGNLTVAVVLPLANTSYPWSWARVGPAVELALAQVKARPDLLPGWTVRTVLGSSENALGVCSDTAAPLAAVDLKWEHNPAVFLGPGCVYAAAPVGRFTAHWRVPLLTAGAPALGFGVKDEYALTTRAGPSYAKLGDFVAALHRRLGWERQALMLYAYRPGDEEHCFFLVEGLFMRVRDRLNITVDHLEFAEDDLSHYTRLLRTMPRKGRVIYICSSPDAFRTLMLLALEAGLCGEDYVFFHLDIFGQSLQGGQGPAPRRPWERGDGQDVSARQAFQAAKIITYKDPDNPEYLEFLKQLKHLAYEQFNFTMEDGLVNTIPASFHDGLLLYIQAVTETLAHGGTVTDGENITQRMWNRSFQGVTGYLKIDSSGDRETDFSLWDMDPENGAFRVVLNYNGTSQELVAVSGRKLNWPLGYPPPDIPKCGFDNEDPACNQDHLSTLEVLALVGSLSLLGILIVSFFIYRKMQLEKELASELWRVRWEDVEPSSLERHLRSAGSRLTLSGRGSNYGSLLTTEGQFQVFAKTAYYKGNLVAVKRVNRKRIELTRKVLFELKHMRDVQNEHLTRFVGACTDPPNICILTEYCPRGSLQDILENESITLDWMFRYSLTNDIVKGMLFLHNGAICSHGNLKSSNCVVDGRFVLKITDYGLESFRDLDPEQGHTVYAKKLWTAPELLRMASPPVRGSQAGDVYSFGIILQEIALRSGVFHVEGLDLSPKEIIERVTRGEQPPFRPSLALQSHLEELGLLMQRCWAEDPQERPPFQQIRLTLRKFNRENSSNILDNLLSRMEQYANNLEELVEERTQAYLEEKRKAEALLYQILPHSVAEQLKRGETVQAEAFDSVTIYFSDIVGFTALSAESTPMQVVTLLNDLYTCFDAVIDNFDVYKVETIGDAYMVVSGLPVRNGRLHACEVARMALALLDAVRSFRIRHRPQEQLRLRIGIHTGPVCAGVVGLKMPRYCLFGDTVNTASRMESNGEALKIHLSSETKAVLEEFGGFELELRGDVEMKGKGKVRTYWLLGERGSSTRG
Outline: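 HEK293 cells co-expressing hNpr1 and the GloSensor pGS-40F cGMP luciferase sensor were preloaded with 2% GloSensor reagent for 2 h. Compounds were added for 30 min at room temperature, then cells were stimulated with 0.1 nM hNppA for 20 min before luminescence readout.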

[3] = target: Atrial natriuretic peptide receptor 2 (Homo sapiens) (UniProt P20594); test: Natriuretic polypeptide receptor (hNpr2) antagonism - Pilot subtype selectivity assay (AID 1347050)
Chain of Atrial natriuretic peptide receptor 2 (Homo sapiens) (P20594 whole entry, looked up): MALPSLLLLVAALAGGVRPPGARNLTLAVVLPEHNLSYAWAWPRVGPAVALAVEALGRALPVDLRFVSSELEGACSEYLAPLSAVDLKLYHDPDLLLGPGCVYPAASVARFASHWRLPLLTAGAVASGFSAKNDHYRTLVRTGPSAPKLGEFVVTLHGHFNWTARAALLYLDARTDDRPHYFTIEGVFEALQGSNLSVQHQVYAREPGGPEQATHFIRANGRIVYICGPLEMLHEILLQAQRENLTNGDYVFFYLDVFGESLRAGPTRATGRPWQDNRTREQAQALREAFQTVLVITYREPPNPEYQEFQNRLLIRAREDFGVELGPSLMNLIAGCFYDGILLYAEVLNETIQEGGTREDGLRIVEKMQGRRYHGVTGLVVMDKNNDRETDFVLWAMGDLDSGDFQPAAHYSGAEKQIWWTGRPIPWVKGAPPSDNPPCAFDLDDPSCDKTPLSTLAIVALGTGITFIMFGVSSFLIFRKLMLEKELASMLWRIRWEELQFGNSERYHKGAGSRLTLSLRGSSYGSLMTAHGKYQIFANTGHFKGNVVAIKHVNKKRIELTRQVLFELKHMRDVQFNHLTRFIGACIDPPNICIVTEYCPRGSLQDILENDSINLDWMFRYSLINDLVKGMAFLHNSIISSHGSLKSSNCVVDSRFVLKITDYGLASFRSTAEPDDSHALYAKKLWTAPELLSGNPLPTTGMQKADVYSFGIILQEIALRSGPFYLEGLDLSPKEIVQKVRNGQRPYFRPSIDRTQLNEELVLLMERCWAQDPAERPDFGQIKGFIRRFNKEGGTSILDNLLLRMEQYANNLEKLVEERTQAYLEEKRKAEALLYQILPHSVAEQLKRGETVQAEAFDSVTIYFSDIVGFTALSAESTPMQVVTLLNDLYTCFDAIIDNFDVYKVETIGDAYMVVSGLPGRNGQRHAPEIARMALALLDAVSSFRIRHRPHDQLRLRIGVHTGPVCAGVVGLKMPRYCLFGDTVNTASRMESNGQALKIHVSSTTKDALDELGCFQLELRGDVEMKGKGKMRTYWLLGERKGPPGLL
Outline: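 cGMP-sensor HEK293/hNpr2 cells; 2% GloSensor reagent 2 h RT; compounds 30 min; baseline luminescence read; 1 nM hNppC agonist 20 min RT; final luminescence read by CCD camera. Antagonism = reduced post-agonist signal.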

[4] = target: Parathyroid hormone/parathyroid hormone-related peptide receptor (Homo sapiens) (UniProt Q03431); test: qHTS for PTHR1 Agonists: Optimization Screen against the NCGC LOPAC library (AID 1347079; active means well fitted curve in the direction sought with a large enough effect; an effect the other way counts as inactive or inconclusive;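 further: GloSensor cAMP luminescence in HEK-293 GP2 cells expressing human PTHR1 with IBMX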)
Chain of Parathyroid hormone/parathyroid hormone-related peptide receptor (Homo sapiens) (Q03431 whole entry, looked up): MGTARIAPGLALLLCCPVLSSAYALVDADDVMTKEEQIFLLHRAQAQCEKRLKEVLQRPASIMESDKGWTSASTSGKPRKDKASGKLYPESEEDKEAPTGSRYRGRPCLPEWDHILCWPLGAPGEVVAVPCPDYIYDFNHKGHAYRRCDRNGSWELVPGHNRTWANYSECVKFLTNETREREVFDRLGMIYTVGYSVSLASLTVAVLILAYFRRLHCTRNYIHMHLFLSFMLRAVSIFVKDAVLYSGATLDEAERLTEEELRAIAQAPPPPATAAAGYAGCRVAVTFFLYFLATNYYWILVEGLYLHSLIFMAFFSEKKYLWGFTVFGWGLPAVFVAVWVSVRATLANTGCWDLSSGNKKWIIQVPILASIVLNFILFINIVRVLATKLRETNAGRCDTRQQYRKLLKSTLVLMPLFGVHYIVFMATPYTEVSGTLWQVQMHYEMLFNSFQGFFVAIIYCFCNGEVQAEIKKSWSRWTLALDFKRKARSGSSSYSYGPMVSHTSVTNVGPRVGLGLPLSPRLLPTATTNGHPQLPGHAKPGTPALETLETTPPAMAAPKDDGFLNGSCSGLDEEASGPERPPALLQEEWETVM
Outline: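 Compounds were tested across a qHTS titration. PTHR1-expressing GP2 cells report cAMP rises via GloSensor luminescence after 1 hr compound exposure at 37C with IBMX present.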

[5] = NS1 protein of Zika virus - qHTS assay to identify small molecule inhibitors in human HEK 293 cells (AID 1347053; active means well fitted curve in the direction sought with a large enough effect; an effect the other way counts as inactive or inconclusive; further: series mostly up to about 46 µM; nearly all actives have a fitted effect of over 55% in size)
Outline: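 HEK 293; 20 h pre-culture, 37 C/5% CO2; cpd 1 h pre-infection; ZIKV MR766, MOI = 0.5, 24 h, 37 C; TR-FRET NS1 readout (two anti-NS1 Abs); norm. to no-virus vs infected.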

[6] = target: T1, Tyrosine-protein phosphatase non-receptor type substrate 1 (Homo sapiens) + Leukocyte surface antigen CD47 (Homo sapiens) (UniProt P78324+Q08722); test: CD47-SIRPalpha protein protein interaction - HTRF assay qHTS validation (AID 1347058; active means well fitted curve in the direction sought with a large enough effect in the signal ratio, not every such curve was filed as active; the % refers to the signal ratio; further: series mostly up to about 38 µM)
T1 sequence (P78324 whole entry, looked up, the tested form may be a part): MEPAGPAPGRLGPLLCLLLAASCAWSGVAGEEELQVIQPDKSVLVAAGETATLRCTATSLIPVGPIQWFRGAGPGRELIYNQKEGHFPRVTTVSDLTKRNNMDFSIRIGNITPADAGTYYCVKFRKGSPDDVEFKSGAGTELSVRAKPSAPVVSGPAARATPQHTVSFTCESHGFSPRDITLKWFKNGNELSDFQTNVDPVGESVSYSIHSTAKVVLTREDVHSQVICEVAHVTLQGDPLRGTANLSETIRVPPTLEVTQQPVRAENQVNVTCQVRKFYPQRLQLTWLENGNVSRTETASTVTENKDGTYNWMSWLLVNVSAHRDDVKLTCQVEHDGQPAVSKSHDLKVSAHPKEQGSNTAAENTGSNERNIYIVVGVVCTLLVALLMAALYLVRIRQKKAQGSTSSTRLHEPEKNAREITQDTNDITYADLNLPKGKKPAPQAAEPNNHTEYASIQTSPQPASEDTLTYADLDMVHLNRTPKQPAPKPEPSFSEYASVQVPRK
T1 sequence (Q08722 whole entry, looked up, the tested form may be a part): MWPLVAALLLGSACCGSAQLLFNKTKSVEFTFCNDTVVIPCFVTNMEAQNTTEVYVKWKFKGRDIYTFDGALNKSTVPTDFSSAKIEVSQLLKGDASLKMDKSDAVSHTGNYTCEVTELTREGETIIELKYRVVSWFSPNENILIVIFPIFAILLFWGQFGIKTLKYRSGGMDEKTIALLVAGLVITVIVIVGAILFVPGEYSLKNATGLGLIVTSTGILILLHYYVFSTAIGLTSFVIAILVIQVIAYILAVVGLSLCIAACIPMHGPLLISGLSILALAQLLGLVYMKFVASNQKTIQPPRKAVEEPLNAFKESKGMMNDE
Outline: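 TR-FRET read (Ch1/Ch2 ratio) of soluble extracellular CD47 and Avi-biotinylated SIRPalpha domains in PBS pH 7.4 with 0.05% IGEPAL; 7-point compound titration. Sequential 30 min room-temperature steps; non-biotinylated SIRPalpha as control inhibitor.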

[7] = target: T1, Tyrosine-protein phosphatase non-receptor type substrate 1 (Homo sapiens) + Leukocyte surface antigen CD47 (Homo sapiens); test: CD47-SIRPalpha protein protein interaction - Alpha assay qHTS validation (AID 1347059; active means well fitted curve in the direction sought with a large enough effect; an effect the other way counts as inactive or inconclusive;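 further: bead proximity luminescence from CD47 binding SIRPalpha after compound preincubation with SIRPalpha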)
Outline: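 Soluble extracellular domains: Avi-tag biotinylated SIRPalpha (25 nM) preincubated 30 min RT with compound, then 6His-CD47 (12.5 nM) 30 min; Ni-NTA acceptor and streptavidin donor beads (10 ug/mL) 30 min, AlphaScreen read. PBS pH 7.4, 0.05% IGEPAL.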

[8] = target: T1, Tyrosine-protein phosphatase non-receptor type substrate 1 (Homo sapiens) + Leukocyte surface antigen CD47 (Homo sapiens); test: CD47-SIRPalpha protein protein interaction - LANCE assay qHTS validation (AID 1347057; active means well fitted curve in the direction sought with a large enough effect in the signal ratio, with a control signal flat, not every such curve was filed as active; the % refers to the signal ratio; further: series mostly up to about 38 µM)
Outline: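 First, His-tagged CD47 and Eu-labelled anti-His antibody met the compound for 30 min; next, site-specifically biotinylated SIRPalpha was added for 30 min; finally streptavidin-APC was added before reading the TR-FRET ratio.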

Measured: Potency

CCc1c(C(=O)NCCc2ccc(N3CCCCC3)cc2)[nH]c2ccc(Cl)cc12
inactive: [1] | [2] | [3] | [4]

NC(CCCP(=O)(O)O)C(=O)O (centres undefined)
not listed: [4] | [8]
inactive: all other assays above

O=C(O)c1cc([N+](=O)[O-])ccc1NCCCc1ccccc1
not listed: [6] | [8]
inactive: all other assays above

NC(=O)C1=CN(C2OC(COP(=O)(O)OP(=O)(O)OC[C@H]3O[C@@H](n4cnc5c(N)ncnc54)[C@H](OP(=O)(O)O)[C@@H]3O)C(O)C2O)C=CC1 (some centres undefined)
not listed: [7]
inactive: all other assays above

O=c1[nH]c2cc(Cl)c(Cl)cc2[nH]c1=O
inactive: [1] | [2] | [3] | [4]

CN1[C@@H](CC(=O)c2ccccc2)CCC[C@H]1C[C@H](O)c1ccccc1
inactive: all assays above

CC1OC1P(=O)(O)O (centres undefined)
not listed: [7]
inactive: all other assays above

CN1CCc2cccc3c2C1Cc1ccc(O)c(O)c1-3 (centres undefined)
not listed: [6] | [8]
inactive: all other assays above

O=C(Nc1cccc(C(=O)Nc2ccc(S(=O)(=O)O)c3cc(S(=O)(=O)O)cc(S(=O)(=O)O)c23)c1)Nc1cccc(C(=O)Nc2ccc(S(=O)(=O)O)c3cc(S(=O)(=O)O)cc(S(=O)(=O)O)c23)c1
not listed: [6] | [7]
inactive: all other assays above

From PubChem BioAssay (NCATS)
